Structures are written as SMILES. “And” between values parts separate entries of the source, which are not always exact repeats. Equal entries are not always repeated. The whole screen tested about 320,000 compounds, of which about 22,000 (6.9%) were called active. Roughly 27% stayed inconclusive and do not appear here. This excerpt belongs to a sample that is enriched for actives. Unmarked numbers belong to inactive results. The call rests on the fitted dose curve; in most records, active means well fitted inhibition curve with a large enough effect; inconclusive means small, poorly fitted or top-dose-only effect, or another doubt; inactive means no such curve, though single readings can be large or run the other way.
On the % scale 0 is the no-effect control and ±100 the full control effect; potency means the concentration at half of the fitted maximal effect.

The assay is described as follows: Primary qHTS for delayed death inhibitors of the malarial parasite plastid, 96 hour incubation. Particulars: P. falciparum luciferase reporter growth; series mostly up to 28.7 µM; activity change, negative = inhibition: at the top concentration. The method in brief: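 P. falciparum expressing integrated firefly luciferase grown in erythrocytes (2% hematocrit, 0.05% parasitemia final) with compounds for 96 hours at 37 C, 5% CO2. Growth inhibition read as loss of luminescence after adding luciferase detection reagent.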
In the case of `Cc1ccc(F)cc1NC(=O)c1cccc(N(C)C)c1`, the Potency is 11.7 µM (active).
Turning to `COc1cccc(NC(=O)N2CCCC2C(=O)NC2CCCCC2)c1` (stereo not drawn), the “activity change, negative = inhibition” value was -1.78%.
In the case of `Cc1ccc2[nH]c(=O)c(CN(C)S(=O)(=O)c3cccc4nonc34)cc2c1`, the “activity change, negative = inhibition” value is -24.7%.
With `Cc1ccc2nc(S(=O)(=O)O)[nH]c2c1`, the “activity change, negative = inhibition” value is 20.9%.
Turning to `O=C(Nc1cccc(Cl)c1)c1cc(S(=O)(=O)N2CCCCC2)c[nH]1`, the “activity change, negative = inhibition” value is 51.3%.
On the same count and under the same terms, under `O=C(Nc1ccccc1)N1CCN(C(=O)Nc2ccccc2)CC1` stands -1.36%.
As for `COc1ccc(C(=O)NC(=S)N2CCNC(=O)C2CC(=O)OC(C)C)cc1` (stereo not drawn), the “activity change, negative = inhibition” value is 4.17%.
For the molecule `CCOC(=O)c1c(N)nn(C(=O)c2ccccc2)c1-c1ccccc1`, the “activity change, negative = inhibition” value was -1.13%.
On the same count and under the same terms, under `COc1ccc(N2CCN(C(=O)C3CCN(S(=O)(=O)c4ccc(C)cc4)CC3)CC2)cc1` stands 6.26%.
Regarding `CC(C)C(=O)N1CC(=O)Nc2ccc(F)cc2C1c1ccc(F)cc1` (stereo not drawn), the “activity change, negative = inhibition” value was 17.2%.
Still for that read-out and setting: with `O=C(CSc1ncn[nH]1)Nc1nc(-c2cccc([N+](=O)[O-])c2)cs1` the figure was 7.32%; with `Cc1ccccc1-n1c(SCC(=O)NCc2cccs2)nnc1-c1ccncc1`, 9.17%.
Turning to `CCOc1ccc(CCNC(=O)Nc2ccccc2)cc1OCC`, the “activity change, negative = inhibition” value is 5.2%.
For `N#Cc1cccc(CN2CCC(=O)N(CCO)CC2)c1`, the “activity change, negative = inhibition” value was 93%.
Consider `O=C(Nc1ccnn1C1CCN(C/C=C/c2ccc(F)cc2)CC1)C1CCCC1`, for which the “activity change, negative = inhibition” value was 34.7%.
The same measure, in the same setting: with `COc1cccc(NC(=O)c2ccccc2N(Cc2ccccc2)S(C)(=O)=O)c1` the figure was -17.8%; with `CCCCOC(=O)c1[nH]c(C)c(C(=O)OC)c1C`, -31.2%; with `COc1cc(C(=O)OCC(=O)NC(C)CCc2ccccc2)cc(OC)c1OC` (stereo not drawn), -12.3%.
In the case of `COc1ccc(N2CCN(C(=O)CN3C(=O)COc4ccccc43)CC2)cc1`, the “activity change, negative = inhibition” value is 2.23%.
On the same count and under the same terms, under `C=CCC1=C/C(=C\c2c(N)n3nc(CC(=O)N4CCOCC4)sc3nc2=O)C=C(OC)C1=O` stands -14.7%; under `O=C(OCC(=O)N1CCCC1=O)c1cc(S(=O)(=O)N2CCOCC2)ccc1Cl`, 16.7%.
In the case of `CC1CN(c2nc(-c3ccccc3)nnc2-c2ccccc2)CC(C)O1` (stereo not drawn), the Potency was 0.828 µM (active).
`COc1ccc(OC)c(NC(=O)c2ccc3c(c2)CCN3S(C)(=O)=O)c1`: the “activity change, negative = inhibition” value was 4.71%.
On the same count and under the same terms, under `CCOC(=O)COc1ccc(Cl)cc1C1NC(=O)NC(C)=C1C(C)=O` (stereo not drawn) stands -16%; under `Cc1ccccc1N1CC(C(=O)Nc2ccc(S(=O)(=O)N3CCCC3)cc2)CC1=O` (stereo not drawn), 9.93%; under `NC(=O)c1ccsc1NC(=O)COC(=O)Cc1n[nH]c(=O)c2ccccc12`, 56.7%.
As for `CC(=O)c1c(C)[nH]c(C(=O)OCC(=O)Nc2c(C)n(C)n(-c3ccccc3)c2=O)c1C`, the “activity change, negative = inhibition” value is 17.9%.
With `CC1CCC(NS(=O)(=O)c2ccc3c(c2)CC(=O)N3)CC1` (stereo not drawn), the “activity change, negative = inhibition” value is -7.2%.
In the case of `COc1ccc(-c2cc(C(=O)NCCCn3ccnc3)no2)cc1`, the Potency was 8.28 µM (active).
Consider `Clc1ccc(C(Cn2ccnc2)OCc2ccsc2Cl)c(Cl)c1` (stereo not drawn), for which the Potency is 6.75 µM (active).
With `Cc1nn(C)c(Cl)c1CN1CCC(Oc2ccc(C(=O)N3CCCC3)cc2)CC1`, the “activity change, negative = inhibition” value is 50%.
Take `Cc1cccc(N2CC(C(=O)Nc3ccccc3N3CCCC3)CC2=O)c1C` (stereo not drawn): the Potency was 5.22 µM (active).
Regarding `O=C(c1c(F)cccc1F)N1CCN(c2ncc(Br)cn2)CC1`, the “activity change, negative = inhibition” value was 8.96%.
Regarding `O=C1c2ccccc2C(O)N1Cc1ccccc1Cl` (stereo not drawn), the “activity change, negative = inhibition” value is 59.3%.
In the case of `Cc1cccc(NS(=O)(=O)c2cc(Cl)ccc2Cl)n1`, the Potency is 2.94 µM (active).
As for `COC(=O)c1ccc(COC(=O)CNC(=O)c2cccc(OC)c2)o1`, the “activity change, negative = inhibition” value is 5.51%.
Consider `COc1ccc(N(CC(=O)Nc2cccc3ccccc23)S(C)(=O)=O)c(OC)c1`, for which the “activity change, negative = inhibition” value was -37.1%.
On to `COc1ccccc1-n1c(CNC(=O)c2ccccc2)nnc1SCC(=O)Nc1nnc(C)s1`, for which the “activity change, negative = inhibition” value is 8.45%.
Consider `CC(C)OC(=O)CN1C(=O)c2ccccc2C1=O`, for which the Potency was 7.38 µM (active).
Regarding `C=CCN1CCN(C(=O)CCCc2ccccc2)CC1`, the “activity change, negative = inhibition” value is 47%.
For `O=[N+]([O-])c1ccccc1/C=C/CN1CCCC(CO)C1` (stereo not drawn), the “activity change, negative = inhibition” value is 93.6%.
On the same count and under the same terms, with `Cc1ccc(NC(=O)c2cnc(SCC(=O)NCC3CCCO3)n(C)c2=O)cc1` (stereo not drawn) the figure was 38%; with `O=C(NCC(=O)N(c1ccccc1)C(C(=O)NCC1CCCO1)c1ccccc1)c1cccs1` (stereo not drawn), -23.4%; with `OC(CNCc1ccc(Cl)c(Cl)c1)c1ccccc1` (stereo not drawn), 1.84%.
Consider `O=c1[nH][nH]c(=O)c2cc(N3CCCC3)ccc12`, for which the Potency is 9.28 µM (active).
In the case of `CC[N+]1(C)CCCC(OC(=O)C(O)(c2ccccc2)c2ccccc2)C1` (stereo not drawn), the Potency was 8.49 µM (active) and 10.4 µM (active).
For the molecule `O=C1[C@H]2[C@@H](c3ccc(Cl)cc3)N3C(=O)N(c4cccc(F)c4)C(=O)[C@@]3(Cc3ccccc3)[C@H]2C(=O)N1C1CCCCC1`, the Potency is 8.28 µM (active).
As for `CCOC(=O)c1c(-c2ccccc2)csc1NC(=S)NC(=O)c1ccccc1`, the “activity change, negative = inhibition” value was 38.7%.
Same read-out and setting: under `CCCCC(=O)Nc1ccc(C(=O)Nc2cc(C(F)(F)F)ccc2Cl)cc1` stands -15.4%; under `COC(=O)c1ccc(COc2ccc(C#N)cc2)o1`, -24.3%.
Take `Cc1ccc(S(=O)(=O)N(CC(=O)Nc2cccc([N+](=O)[O-])c2)Cc2ccc(Cl)cc2)cc1`: the “activity change, negative = inhibition” value was 35.2%.
Same read-out and setting: with `CCOC(=O)C(C)n1cnc2scc(-c3ccc(C)c(C)c3)c2c1=O` (stereo not drawn) the figure was -3.94%.
For the molecule `COc1ccc(OCC(=O)Nc2ccc(NC(=O)c3ccco3)c(C)c2)cc1`, the “activity change, negative = inhibition” value was -10.7%.

These data come from PubChem BioAssay AID504834 (National Center for Advancing Translational Sciences (NCATS), 2011).
